High-throughput results: PubChem BioAssay, National Center for Advancing Translational Sciences (NCATS)
NIH3T3 tox = Cytotoxic Profiling in NIH 3T3 Cell Line of Diverse Libraries Using Quantitative High-Throughput Screening; NIH 3T3 viability, CellTiter-Glo ATP luminescence, 48-72 h; Potency, µM (series often up to 96.7 µM), inactives show at the top dose activity change, negative = cytotoxicity, usual class: inhibitors; AID 1345082, 2018; hit rate 4.3% among 94,000; also: nearly all actives have a fitted effect of over 55% in size
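Viability of NIH 3T3 cells after 48 or 72 hr compound treatment at 37 °C was assessed by CellTiter-Glo, with luminescence imaged following a 10 min room-temperature step.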
HEK293 tox = Cytotoxic Profiling in HEK 293 Cell Line of Diverse Libraries Using Quantitative High-Throughput Screening; hit rate 6.6% among 94,000; HEK 293 viability, ATP luminescence (CellTiter-Glo), 48-72 h; Potency, µM (series often up to 115 µM), for the others: top-dose activity change, negative = cytotoxicity, actives largely listed as inhibitors; also: nearly all actives have a fitted effect of over 60% in size
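Read-out: CellTiter-Glo ATP luminescence. Cells: HEK 293, 250 cells/well. Exposure: 48 or 72 hr, 37 degree Celsius.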
NPR1 antag = Natriuretic polypeptide receptor (hNpr1) antagonism - Primary qHTS; Atrial natriuretic peptide receptor 1 (Homo sapiens), P16066; HEK293 hNpr1 GloSensor cGMP, ANP-stimulated luminescence; Potency, µM (top dose mostly 46.3 µM), for the others: top-dose activity change, negative = inhibition, actives largely listed as inhibitors; hit rate 1.6% among 76,000; calls by dose curve; also: nearly all actives have a fitted effect of over 60% in size
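HEK293 cells stably expressing human Npr1 and cGMP GloSensor pGS-40F, loaded 2 h with 2% GloSensor reagent, given compound 30 min at room temperature. Luminescence read before and 20 min after 0.1 nM hNppA.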
FLuc inh = Firefly luciferase inhibition profiling of diverse chemical library using quantitative high-throughput screening. purified P. pyralis luciferase, luminescence, biochemical. Potency, µM (titrated, usually from 115 µM), hits mostly inhibitors. hit rate 2.5% among 76,000; also: nearly all actives have a fitted effect of over 65% in size
Target sequence (P08659 whole entry, looked up): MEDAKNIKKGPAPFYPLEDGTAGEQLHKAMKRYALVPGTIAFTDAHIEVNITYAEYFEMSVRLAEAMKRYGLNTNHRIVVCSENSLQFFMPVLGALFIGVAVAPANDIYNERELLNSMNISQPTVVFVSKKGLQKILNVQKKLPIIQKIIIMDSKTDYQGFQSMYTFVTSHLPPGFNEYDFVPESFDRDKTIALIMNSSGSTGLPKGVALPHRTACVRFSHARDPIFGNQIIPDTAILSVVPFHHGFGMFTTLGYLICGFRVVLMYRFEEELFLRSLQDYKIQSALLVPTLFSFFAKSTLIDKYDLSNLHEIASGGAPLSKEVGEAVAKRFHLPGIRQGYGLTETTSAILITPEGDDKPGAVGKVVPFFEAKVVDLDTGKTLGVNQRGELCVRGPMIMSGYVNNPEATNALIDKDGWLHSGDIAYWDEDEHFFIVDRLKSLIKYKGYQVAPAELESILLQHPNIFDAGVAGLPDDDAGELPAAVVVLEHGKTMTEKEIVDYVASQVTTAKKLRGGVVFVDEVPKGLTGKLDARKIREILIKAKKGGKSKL
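Cell-free enzyme assay, 10nM P. pyralis luciferase, luciferin and ATP each at 10uM. Inhibition profiled over a 6-point titration, read as luminescence.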
The depositor's hits bear a star; ! = not active in a repeat; [ ] = remark or other dose. Only some compounds are listed: those with a hit (about 11% of all), similar ones and a draw of the others. Unless noted, calls follow the shape of the dose curve; as a rule, active = well fitted curve in the direction sought with a large enough effect; inconclusive = small, poorly fitted or top-dose-only effect, or another doubt; inactive = no such curve, though single readings can be large; an effect the other way counts as inactive or inconclusive. % is scaled to controls: 0 for no effect and ±100 for the full control effect; potency is read from the fitted curve at half-maximal effect.

`CCOc1ccc(-c2cc3c(=O)n(CCNC(=O)C4(c5ccccc5)CC4)ccn3n2)cc1` gave NIH3T3 tox inactive, HEK293 tox inactive, NPR1 antag 0.5% and FLuc inh 25.1µM*.
`CN1[C@@H](CCC(=O)NCc2cccs2)CNC(=O)[C@@H]2[C@H]1CCN2Cc1cccs1` gave NIH3T3 tox -18.5%[174 µM], HEK293 tox -15.0%[172 µM], NPR1 antag -0.6%[70.6 µM] and FLuc inh inactive.
`COCC(=O)N1CCC(Oc2nccnc2N2CCc3ccccc32)C1` (stereo unspecified) gave NIH3T3 tox inactive, HEK293 tox -1.1%, NPR1 antag 0.0% and FLuc inh 35.5µM*.
`CC(C)c1noc(C2CCCN(C(=O)C3(c4ccccc4)CC3)CCC(=O)NCC2)n1` (stereo unspecified) gave NIH3T3 tox -16.6%, HEK293 tox -8.3%, NPR1 antag -4.8% and FLuc inh inactive.
Screening CN1C(=O)C2(CCN(Cc3ccc(C(F)(F)F)cc3)C2)c2ccccc21 (stereo unspecified) returned NIH3T3 tox -30.2%, HEK293 tox inconclusive, NPR1 antag -29.3% and FLuc inh inactive.
O=C(Nc1ccncn1)[C@@H]1C[C@@H](c2cccc(C(F)(F)F)c2)N(CC2CCOCC2)C1 was read as NIH3T3 tox inconclusive, HEK293 tox 79.4µM*, NPR1 antag -6.7%[70.6 µM] and FLuc inh inactive.
Screening O=[S+]([O-])(c1ccccc1)N1CCN(Cc2ccccc2-c2ccccc2F)CC1 returned NIH3T3 tox inconclusive and HEK293 tox 22.4µM*.
For O=C(NCc1ccccc1Cl)C1CN(C2CCCC2)C(=O)N1 (stereo unspecified) the results were NIH3T3 tox inconclusive and HEK293 tox -22.0%[172 µM].
CN(C)c1cccc(-c2cnc(Nc3cncnc3)c3c2CCO3)c1 was read as NIH3T3 tox inconclusive, HEK293 tox inconclusive, NPR1 antag -18.2%[70.6 µM] and FLuc inh inactive.
`Cc1ccc2nc(C3CCCN(Cc4ccc(-c5cncnc5)cc4)C3)[nH]c(=O)c2c1` (stereo unspecified) gave NIH3T3 tox 4.3%, HEK293 tox 4.6%, NPR1 antag 1.7% and FLuc inh inactive.
`O=[N+]([O-])c1cccc(-c2noc([C@@H]3C[C@@H](O)CN3Cc3cccs3)n2)c1` gave NIH3T3 tox inconclusive, HEK293 tox inconclusive, NPR1 antag 4.4%[70.6 µM] and FLuc inh inconclusive.
For COc1ccc(C(=O)N2CCC(C(=O)N3CCC(c4nc5ncccc5[nH]4)CC3)C2)cc1 (stereo unspecified) the results were NIH3T3 tox 3.0% and HEK293 tox -0.9%.
O=c1[nH]c(C2CCCN(Cc3ccc(-c4ccccc4)cc3)C2)nc2ccc(F)cc12 (stereo unspecified) was read as NIH3T3 tox inconclusive, HEK293 tox 31.6µM*!, NPR1 antag inconclusive and FLuc inh inactive.
`COc1cccc([S+](=O)([O-])N2CCC3(CC2)NC(=O)c2ccccc2O3)c1` gave NIH3T3 tox inconclusive, HEK293 tox 39.8µM*, NPR1 antag inconclusive and FLuc inh inactive.
For Cc1ccc(C(=O)N2CCOc3ccc(CN4CCc5ccccc5C4)cc3C2)cn1 the results were NIH3T3 tox -22.9%, HEK293 tox inconclusive, NPR1 antag -4.0% and FLuc inh inactive.
For COc1cccc(Nc2ncc(-c3ccccc3)c3c2OCC3)c1 the results were NIH3T3 tox -28.0%[138 µM], HEK293 tox inconclusive, NPR1 antag inconclusive and FLuc inh 14.1µM*.
Screening COc1ccc(Nc2ccc3c(n2)CN(Cc2ccccc2F)C(=O)CO3)cc1 returned NIH3T3 tox inconclusive, HEK293 tox 63.1µM*, NPR1 antag inconclusive and FLuc inh inactive.
